Here are results for eight compounds from PubChem BioAssay (NCI).

The structures appear in SMILES notation. About 83,000 compounds went through this panel and 20% of them were active in at least one assay; those are over-represented in the sample as a whole.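 In brief: 96-well plates, 48 h treatment, single concentration, percent growth endpoint.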 Unmarked numbers belong to inactive results. The source made the active and inactive calls. How the source made its calls: active means growth percent below 10; inactive means the rest.

Assay in all cases: NCI-60 one-dose screen, 48 h (100 = growth as untreated, 0 = no growth, -100 = all killed)
One assay has as its system SNB-75 CNS. The note with it: 10 µM unless noted.
Another assay deals with SNB-19 CNS. As to conditions: 10 µM unless noted.
The next assay relates to U251 CNS. The note with it: 10 µM unless noted.
Another assay concerns PC-3 prostate. The note with it: 10 µM unless noted.
The subject of the next assay is SK-MEL-5 melanoma. The note with it: 10 µM unless noted.
For the next assay, the system named is UACC-62 melanoma. As to conditions: 10 µM unless noted.
For another assay, the system named is LOX IMVI melanoma. As to conditions: 10 µM unless noted.
The test system of the next assay is SK-MEL-28 melanoma. As to conditions: 10 µM.
In another assay the test system is SK-MEL-2 melanoma. The note with it: 10 µM unless noted.
A further assay has as its system SN12C renal. As to conditions: 10 µM unless noted.
A further assay deals with UO-31 renal. The note with it: 10 µM unless noted.
The next assay has as its system TK-10 renal. As to conditions: 10 µM unless noted.
A further assay has as its system ACHN renal. The note with it: 10 µM unless noted.
Another assay has as its system CAKI-1 renal. As to conditions: 10 µM unless noted.
The next assay deals with A498 renal. As to conditions: 10 µM unless noted.
The next assay deals with CCRF-CEM leukemia. As to conditions: 10 µM unless noted.
The next assay deals with MOLT-4 leukemia. The note with it: 10 µM unless noted.
A further assay concerns SR leukemia. As to conditions: 10 µM unless noted.
Another assay relates to EKVX NSCLC. As to conditions: 10 µM unless noted.

Regarding `COc1nccc2cc3c(=O)n4c(cc5ccccc54)c(=O)n3c12`, the growth in the assay on SNB-75 CNS is 89.2%; in the assay with SNB-19 CNS it was 108%; with U251 CNS, 101%; in the assay on PC-3 prostate, 87.8%; in the assay with SK-MEL-5 melanoma it was 96.6%; in the assay with UACC-62 melanoma, 101%. The growth in the assay with LOX IMVI melanoma is 97.1%; in the assay on SK-MEL-28 melanoma it was 109%; in the assay on SK-MEL-2 melanoma, 94.3%; with SN12C renal, 95.7%; in the assay with UO-31 renal, 53.4%; in the assay with TK-10 renal, 131%. In addition, the growth with ACHN renal was 96%; with CAKI-1 renal, 92.5%; with A498 renal it was 108%; in the assay on CCRF-CEM leukemia it was 96.5%; in the assay on MOLT-4 leukemia, 86.3%; with SR leukemia it was 87.1%.
As for `COc1ccc(/C=C/C(=O)c2ccc3cc(OC)c(OC)cc3c2)cc1OC`, the growth in the assay on SNB-75 CNS was 49.7%; in the assay with SNB-19 CNS, 71.9%; with U251 CNS, 22.8%; in the assay on PC-3 prostate, 42%; with SK-MEL-5 melanoma it was 36.7%; in the assay with UACC-62 melanoma it was 57.6%. The growth with LOX IMVI melanoma was 6.59% (active); in the assay on SK-MEL-28 melanoma, 96.3%; with SK-MEL-2 melanoma, 83.6%; in the assay on SN12C renal, 32.2%; in the assay with UO-31 renal, 27.7%; in the assay with TK-10 renal it was 65.1%. Besides, the growth was 55.4% with ACHN renal; 30.2% in the assay with CAKI-1 renal; 70.9% in the assay on A498 renal; 32.8% in the assay on CCRF-CEM leukemia; 30.7% in the assay on MOLT-4 leukemia; 3.83% (active) in the assay with SR leukemia.
Turning to `CSc1nc2c(c(=O)[nH]1)N=C1c3ccccc3C(=O)C1C(c1ccccc1)N2` (stereo unspecified), the growth in the assay on SNB-75 CNS is 34.3%; in the assay with SNB-19 CNS, 39.8%; in the assay with U251 CNS, 37.5%; in the assay with PC-3 prostate, 54.5%; with SK-MEL-5 melanoma, 16.1%; with UACC-62 melanoma, 37.8%. Further, the growth in the assay on LOX IMVI melanoma is 51.9%; in the assay on SK-MEL-28 melanoma, 54%; with SK-MEL-2 melanoma it was 59%; in the assay on SN12C renal it was 68.7%; in the assay with UO-31 renal, 70%; with TK-10 renal it was 67.8%. The growth in the assay on ACHN renal is 48.7%; in the assay with A498 renal, 45.3%; in the assay with CCRF-CEM leukemia, 29%; in the assay on MOLT-4 leukemia, 20%; with SR leukemia it was -35.6% (active).
`CC(C)[C@H](NC(=O)Cn1cc(C(=O)O)nn1)C(=O)O`: the growth is 104% in the assay with SNB-75 CNS; 105% in the assay with SNB-19 CNS; 100% with U251 CNS; 94.1% with PC-3 prostate; 98.6% in the assay with SK-MEL-5 melanoma; 103% with UACC-62 melanoma. Further, the growth in the assay with LOX IMVI melanoma was 104%; in the assay on SK-MEL-28 melanoma, 111%; with SK-MEL-2 melanoma, 127%; in the assay with EKVX NSCLC it was 93.8%; in the assay on SN12C renal, 95.7%; in the assay with UO-31 renal, 88.7%. The growth in the assay with TK-10 renal is 115%; in the assay with CAKI-1 renal it was 89.4%; with A498 renal it was 90.6%; in the assay on CCRF-CEM leukemia, 113%; in the assay on MOLT-4 leukemia, 96.7%; in the assay with SR leukemia, 101%.
Take `O=c1oc2ccc(I)cc2c(=O)n1-c1ccc(Br)cc1F`: the growth is -18.9% (active) with SNB-75 CNS; 18.2% in the assay on SNB-19 CNS; 0.297% (active) with U251 CNS; 1.7% (active) in the assay with PC-3 prostate; -14.7% (active) with UACC-62 melanoma; 11.2% in the assay with LOX IMVI melanoma. The growth in the assay on SK-MEL-28 melanoma is 2.3% (active); with SK-MEL-2 melanoma, -27.7% (active); with EKVX NSCLC it was 7.21% (active); with SN12C renal, 0.636% (active); in the assay with UO-31 renal it was 5.6% (active); in the assay with TK-10 renal, 0.987% (active). Moreover, the growth was 1.01% (active) with ACHN renal, -17.8% (active) with CAKI-1 renal, -62.2% (active) with A498 renal and 3.69% (active) in the assay on MOLT-4 leukemia.
On to `Cc1cc(Br)c(N)c(Br)c1`, for which the growth in the assay on SNB-75 CNS is 84.3%; in the assay on SNB-19 CNS, 103%; with U251 CNS it was 96.4%; in the assay with PC-3 prostate, 93%; with SK-MEL-5 melanoma it was 102%; with UACC-62 melanoma it was 98.6%. For the same compound, the growth in the assay on LOX IMVI melanoma is 93.6%; in the assay with SK-MEL-28 melanoma it was 101%; in the assay with SK-MEL-2 melanoma it was 110%; in the assay with EKVX NSCLC, 95.6%; in the assay on SN12C renal it was 109%; with UO-31 renal, 102%. The growth in the assay on ACHN renal was 99.1%; with CAKI-1 renal, 98%; with A498 renal, 84.1%; in the assay with CCRF-CEM leukemia it was 103%; in the assay on MOLT-4 leukemia it was 96.4%; with SR leukemia it was 100%.
For the compound `CN(CCc1ccccc1)C(=S)N(C(=O)c1ccc([N+](=O)[O-])cc1)c1ccc(Cl)cc1`, the growth with SNB-75 CNS is 97.2%; in the assay on SNB-19 CNS, 101%; in the assay on U251 CNS, 90.4%; in the assay with PC-3 prostate it was 77.5%; in the assay on SK-MEL-5 melanoma, 98.3%; in the assay on UACC-62 melanoma it was 92%. Further, the growth was 61.3% in the assay on LOX IMVI melanoma; 95.2% in the assay with SK-MEL-28 melanoma; 87.9% in the assay on SK-MEL-2 melanoma; 95.1% in the assay on EKVX NSCLC; 89% in the assay with SN12C renal; 76.8% in the assay with UO-31 renal. The growth in the assay with TK-10 renal is 76%; with CAKI-1 renal it was 85.5%; with A498 renal, 93.4%; with CCRF-CEM leukemia it was 39.6%; in the assay on MOLT-4 leukemia, 43.1%; in the assay with SR leukemia it was 25%.
In the case of `COc1cc2cc3c(=O)n4c(cc5cc(OC)ncc54)c(=O)n3c2cn1`, the growth with SNB-75 CNS is 94.2%; in the assay on SNB-19 CNS, 105%; in the assay with U251 CNS it was 104%; with PC-3 prostate, 97.2%; in the assay with SK-MEL-5 melanoma, 109%; in the assay with UACC-62 melanoma it was 111%. In addition, the growth is 100% with LOX IMVI melanoma; 106% in the assay with SK-MEL-28 melanoma; 98% in the assay on SK-MEL-2 melanoma; 98.6% in the assay with SN12C renal; 88.8% with UO-31 renal; 107% in the assay with TK-10 renal. The growth is 110% in the assay with ACHN renal; 98.4% in the assay on CAKI-1 renal; 104% in the assay on A498 renal; 91.9% in the assay with CCRF-CEM leukemia; 99.2% in the assay on MOLT-4 leukemia; 98% in the assay on SR leukemia.
